# Compound activity deposited in PubChem BioAssay by National Center for Advancing Translational Sciences (NCATS).
# Rows were chosen to be rich in hits. Some 11% of all compounds tested hit in one or more screens of this group.
# PI5P4Ka inh: inhibitors of human PI5P4K alpha; 1.2% of 330,000 active; PI5P4Kalpha enzyme, ADP-Glo luminescence, 60 min; hits give low values; max response, %; P48426; active means max response of -50% or lower; inconclusive means between -30% and -50%; inactive means -30% or higher; further: value at the top dose of about 77 µM
#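 Compounds were pin-transferred onto PI5P4Kalpha and substrate in HEPES pH 7.4 buffer with EGTA, CHAPS and 5% DMSO. ATP (5 microM final) started the reaction, which ran 60 minutes at room temperature before ADP-Glo detection.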
# BAZ2B inh: inhibitors of human BAZ2B bromodomain. Q9UIF8. AlphaScreen BAZ2B-H3K14Ac peptide displacement. Potency, µM (series often up to 114 µM), most hits filed as inhibitors. 4.4% of 360,000 active. AID 504333; further: nearly all actives have a fitted effect of over 60% in size
#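 Complex of BAZ2B and biotin-H3K14Ac (50 nM apiece) forms over 30 min at RT, then faces library compounds up to 110 uM for another 30 min; AlphaScreen beads added, 20 min dark incubation, luminescence read.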
# L3MBTL1 inh: blocks human L3MBTL1. Q9Y468. AlphaScreen L3MBTL1–H3K9me1 peptide binding. Potency, µM (doses to about 57.1 µM), hits mostly inhibitors. 0.66% of 230,000 active. AID 485360; further: nearly all actives have a fitted effect of over 60% in size
#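 First, the protein-peptide complex forms for 30 min at room temperature (L3MBTL1 50 nM, biotinylated H3K9me1 peptide 75 nM). Next, compounds are pin-transferred and incubated 30 min. Finally, AlphaScreen beads are added and read after 30 min.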
# JMJD2A Tudor: blocks the human JMJD2A Tudor domain. 4.4% of 390,000 active. AID 504339. O75164. Potency, µM (series often up to 114 µM), most hits filed as inhibitors. AlphaScreen JMJD2A-Tudor / H3K4me3 peptide binding; further: nearly all actives have a fitted effect of over 50% in size
# HP1b chromo inh: HP1-beta chromodomain-methylated histone interaction inhibition. P83916. AlphaScreen HP1-beta / biotin-H3K9me3 peptide binding. Potency, µM (top dose mostly 114 µM), usual class: inhibitors. 0.56% of 390,000 active. AID 540317; further: nearly all actives have a fitted effect of over 70% in size
#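 AlphaScreen: HP1-beta (50 nM) preformed 30 min with biotin-H3(1-18)K9me3 peptide (50 nM) in PBS pH 7.4, 0.01% Tween-20. Compound added for 30 min at RT, then streptavidin donor/nickel chelate acceptor beads (10 ug/mL) for 30 min.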
# G9a block: blocks human histone lysine methyltransferase G9a; Q96KQ7; G9a H3K9 monomethylation, AlphaScreen, 2 h; Potency, µM (series often up to 102 µM), hits mostly inhibitors; 8.8% of 350,000 active; further: nearly all actives have a fitted effect of over 75% in size
#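 Using a bead-based AlphaScreen, monomethylated H3K9 product from 2 h room-temperature reactions (G9a 20 nM, peptide 500 nM, SAM 20 uM) was detected with 0.5 ug/mL rabbit anti-H3K9me1 antibody.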
# A number is an active result; – = inactive; ? = inconclusive; · = no result shown; [ ] = another dose, or the depositor's remark. Unless noted, the call rests on the fitted dose curve; in most records, active means well fitted inhibition curve with a large enough effect; inconclusive means small, poorly fitted or top-dose-only effect; inactive means no such curve, though single readings can be large or run the other way.
SMILES,PI5P4Ka inh,BAZ2B inh,L3MBTL1 inh,JMJD2A Tudor,HP1b chromo inh,G9a block
CNC1CCC(c2ccc(Cl)c(Cl)c2)c2ccccc21 (stereo not given),·,·,·,·,·,–[2.33 µM]
CC1CCN(C(=O)c2c(NC(=O)c3ccccc3F)sc3c2CCC(C(C)(C)C)C3)CC1 (stereo not given),·,–,·,–,–,–
COc1ccc(OC)c(S(=O)(=O)Nc2ccc(-c3ccc4nncn4n3)cc2)c1,–,–,–,–,?,13µM
COC(=O)C1=C(C(=O)OC)SC(=C2C(=S)C(C)(C)N(C(=O)C(C)C)c3ccccc32)S1,·,8.9µM,·,11µM,7.1µM,1.8µM
O=C(Nc1nnc(-c2ccc(Cl)cc2)o1)c1ccc(N2C(=O)CCC2=O)cc1,–,–,–,–,–,–
CC(C)SC1=NC(C)(C)C=C(/C=C/c2c(Cl)cccc2Cl)N1,–,–,·,–,–,45µM
CCOC(=O)C1CCN(Cc2cc(C(C)(C)C)c(O)c(C(C)(C)C)c2)CC1,–,–,–,–,–,56µM
COc1ccc(-c2nc3cnc(Oc4cccc(Cl)c4)nc3n(CCC#N)c2=O)cc1,·,·,·,·,·,–[0.501 µM]
Cc1ccc(CN(Cc2ccco2)C(=S)NCC(=O)NC2CC2)cc1,–,–,·,–,–,18µM
COCCCNC(=O)c1cc2n(n1)CCCN(Cc1ccc(C)cc1)C2=O,·,–,·,–,–,–[12.7 µM]
CCSc1nnc(NC(=O)c2nc(S(=O)(=O)Cc3ccc(F)cc3)ncc2Cl)s1,–,?,·,2.8µM,–,·
Cc1ccc(-c2nnn(CC(=O)N(CC(=O)NC3CCCCC3)c3ccccc3F)n2)o1,–,?,·,–,–,35µM
COc1ccccc1N1CCN(C(=O)CN2C(=O)COc3ccc(S(=O)(=O)N4CCCC4)cc32)CC1,·,–,·,–,–,–
COc1ccc2c(c1)C(c1ccccc1OC)CC(=O)O2 (stereo not given),·,·,·,·,·,35.5µM
N#Cc1c(Nc2ccccc2)sc(C(=O)c2ccccc2)c1N,–,?,–,?,–,10µM
Cc1ccc(S(=O)(=O)c2nc(-c3ccc(F)cc3)oc2N2CCN(c3ccccc3)CC2)cc1,·,?,·,?,–,?
O=C(CSc1nnc(-c2cccc(S(=O)(=O)N3CCCC3)c2)n1-c1ccccc1)Nc1ccc(C(=O)O)cc1,?,50µM,·,?,–,?
CCOc1ccc(/C=N/Nc2nc(C)cs2)c(O)c1,–,?,–,?,–,·
COc1cc(C2N(c3cc(C)on3)C(=O)C3CCCN32)cc(OC)c1OC (stereo not given),·,–,–,?,–,–
N#C/C(=C(/O)COC(=O)CCc1ccc(S(=O)(=O)N2CCOCC2)cc1)c1nc2ccccc2[nH]1,-52,–,–,–,–,–
O=C(c1ccc(Br)cc1)N(Cc1ccco1)c1ccccn1,·,?,·,–,–,–
CC(=O)N1CCN(CCN=CC2=C(O)CC(c3ccc(Cl)cc3)CC2=O)CC1 (stereo not given),–,–,–,–,–,50µM
CCOC(=O)c1ccc(NC(=S)N(CCN2CCCCCC2)Cc2ccco2)cc1,–,–,–,?,–,31.6µM
CCOC(=O)c1ccc(NC(=O)CN(c2ccc(C)cc2)S(=O)(=O)c2c(C)noc2C)cc1,·,·,·,–,–,–
CCc1noc(-c2ccc(NCc3ccccc3)c([N+](=O)[O-])c2)n1,·,–,·,–,–,–
SMILES,PI5P4Ka inh,BAZ2B inh,L3MBTL1 inh,JMJD2A Tudor,HP1b chromo inh,G9a block
CC(NC(=O)CCC(=O)Nc1ccccc1O)c1ccccc1 (stereo not given),–,·,·,–,–,·
COc1ccc2sc(NC(=O)c3ccco3)nc2c1,·,?,–,?,–,7.1µM
CC(C)CCN1C(=O)c2ccc(C(=O)Nc3ccccc3C(=O)O)cc2C1=O,-60.3,–,·,–,–,–
COc1ccc(/C(O)=C2\C(=O)C(=O)N(c3cc(C)on3)C2c2cccc(OC)c2OC)cc1C (stereo not given),–,?,–,–,–,50µM
Cc1cccc(C(=O)OCc2cc(=O)n3ccsc3n2)c1,·,–,·,–,–,–
O=C(CSc1nnc(-c2ccncc2)n1-c1ccccc1)Nc1ccc(F)cc1,·,–,·,–,–,?
O=S(=O)(NC1CCSc2ccccc21)c1ccccc1 (stereo not given),–,–,·,–,–,–
COc1ccc(C(=O)Nc2ccc(N3CCCCCC3)cc2)cc1S(=O)(=O)N1CCOCC1,–,28µM,?,7.1µM,?,?
O=C(CCl)N1c2ccccc2Oc2ccc3ccccc3c21,–,·,·,56µM,71µM,·
COc1ccc(-c2[nH]c(-c3ccc(F)cc3)nc2SCC(=O)Nc2ccc(OC)c(OC)c2)cc1,·,–,·,?,–,–
O=C(NNC(=S)Nc1ccccc1)c1ccccc1[N+](=O)[O-],–,–,–,–,–,32µM
